SENP7 inh: SENP7 protease inhibitors, primary screen, biochemical, luminescence, uHTS | inhibition, % at 5 µM | recombinant SENP7, Z-RLRGG-aminoluciferin luminescence, 40 min | Sentrin-specific protease 7 (Homo sapiens), Q9BQF6 | actives 1.5% (n = 330,000) | AID 434973, 2010;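 active = inhibition above about 50% at the single test dose, limit read from the data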
Target sequence (Q9BQF6 706-1050 limits assumed): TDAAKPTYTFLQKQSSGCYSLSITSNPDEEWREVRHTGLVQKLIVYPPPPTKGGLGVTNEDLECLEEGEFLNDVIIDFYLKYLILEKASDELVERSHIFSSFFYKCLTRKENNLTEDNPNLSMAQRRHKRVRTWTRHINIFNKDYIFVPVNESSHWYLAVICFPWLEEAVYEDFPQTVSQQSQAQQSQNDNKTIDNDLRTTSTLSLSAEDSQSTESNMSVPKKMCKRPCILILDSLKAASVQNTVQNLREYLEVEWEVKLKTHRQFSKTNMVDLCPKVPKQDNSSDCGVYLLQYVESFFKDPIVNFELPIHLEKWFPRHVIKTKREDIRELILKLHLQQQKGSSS
SENP6 block: SENP6 protease inhibitors, primary screen, biochemical, luminescence, uHTS. actives 1.8% (n = 330,000). inhibition, % at 10 µM. Sentrin-specific protease 6 (Homo sapiens), Q9GZR1. AID 2599, 2010. Recombinant SENP6 catalytic domain, aminoluciferin luminescence;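 active = inhibition above about 50% at the single tested dose, limit read from the data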
SENP8 block-1: SENP8 protease inhibitors, primary screen, biochemical, luminescence; Sentrin-specific protease 8 (Homo sapiens), Q96LD8; purified SENP8, Z-RLRGG-aminoluciferin cleavage; inhibition, % at 10 µM; actives 1.2% (n = 330,000); AID 2540, 2010; in the data active = inhibition above about 50%
SENP8 block-2: human SENP8 protease inhibitors, primary screen, biochemical, fluorescence, Nedd8 protein substrate, uHTS; Sentrin-specific protease 8 (Homo sapiens), Q96LD8; recombinant SENP8; inhibition, % at 20 µM; actives 0.64% (n = 360,000); AID 602440, 2012; in the data active = inhibition mostly above about 40%, no sharp cut-off; inactive = mostly below about 27%
PPC-1+TRAIL kill: compounds killing PPC-1 cancer cells with TRAIL present, primary screen, TRAIL potentiator project, ATPLite luminescence, uHTS; PPC-1 cells + TRAIL, ATPLite viability luminescence; cell killing (% activity), % at 4 µM or 5 µM; actives 0.41% (n = 220,000); AID 1443, 2008;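 active = cell killing above 50% in the first pass at 4 µM, then a duplicate retest at 5 µM averaging 50% or more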
C8 TRAIL sens: viability loss with TRAIL in NB7+C8 cells, primary screen, TRAIL sensitizer project, cell-based, ATPlite luminescence; inhibition (viability loss, TRAIL sensitization), % at 10 µM; actives 1% (n = 360,000); AID 624354, 2012;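 active = compounds causing at least 50% loss of cell viability in the single-dose screen, relative to plate controls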
SENP8 confirm: SENP8 protease inhibitors, retest, confirmation, biochemical, luminescence, single concentration. actives 40% (n = 6,200). inhibition, % at 12.5 µM. Recombinant SENP8, Z-RLRGG-aminoluciferin luminescence, 60 min. shares compounds with SENP7 inh;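 active = mean inhibition across replicates above about 50%, limit read from the data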
SENP6 confirm: SENP6 protease inhibitors, confirmation, biochemical, luminescence, single concentration; shares compounds with SENP7 inh; recombinant SENP6, Z-RLRGG-aminoluciferin luminescence; inhibition, % at 12.5 µM; actives 58% (n = 6,200)
SENP7 confirm: SENP7 protease inhibitors, retest, confirmation, biochemical, luminescence, single concentration; shares compounds with SENP7 inh; recombinant SENP7, Z-RLRGG-aminoluciferin luminescence, 40 min; inhibition, % at 12.5 µM; actives 69% (n = 6,200)
Casp3 select: caspase-3 protease inhibitors, confirmation, selectivity assay for SENP inhibitor project, biochemical, single concentration | shares compounds with SENP7 inh | purified caspase-3, Z-DEVD-aminoluciferin luminescence, 60 min | inhibition, % at 12.5 µM | actives 60% (n = 6,200) | AID 488918, 2010;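 active = mean inhibition above about 50%, limit read from the data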
Target sequence (P42574 28-227 limits assumed): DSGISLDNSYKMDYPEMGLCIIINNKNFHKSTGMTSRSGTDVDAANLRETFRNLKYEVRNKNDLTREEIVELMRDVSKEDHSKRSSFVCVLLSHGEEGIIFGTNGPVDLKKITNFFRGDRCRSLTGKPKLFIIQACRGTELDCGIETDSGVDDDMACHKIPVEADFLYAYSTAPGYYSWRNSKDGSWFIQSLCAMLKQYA
SENP luc ctr: luminescence interference (SENP counter-screen); shares compounds with SENP7 inh; Pre-incubated SENP8/Z-RLRGG-aminoluciferin, luciferase luminescence interference; inhibition, % at 12.5 µM; actives 39% (n = 6,200); AID 488919;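 active = mean inhibition above about 50% when retested at one dose, limit read from the data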
Of the large screens only hits and unclear results are named; the others gave an inactive call (follow-up assays come after a bar, where shown). An excerpt weighted towards active compounds, which were near 3% of everything screened.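 The calls were made as follows, unless noted: active = mean inhibition above about 50% in the one-dose retest (limit read from the data); inactive = the rest.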

COc1cccc(Cn2c(N)c(C#N)c3nc4ccccc4nc32)c1OC	SENP6 block 85.0 | SENP8 confirm inactive | SENP6 confirm inactive | SENP7 confirm inactive | Casp3 select inactive | SENP luc ctr inactive
O=C(NCCSc1ccccc1)c1ccc(Br)cc1	SENP6 block 68 | SENP8 confirm 52 | SENP6 confirm inactive | SENP7 confirm 76 | Casp3 select inactive | SENP luc ctr inactive
COc1cccc(C(=O)Nc2ccc3c(c2)C(=O)NC3=O)c1	SENP7 inh 55.5, SENP6 block 58.0, SENP8 block-1 51.3 (no result: PPC-1+TRAIL kill) | SENP8 confirm inactive | SENP6 confirm inactive | SENP7 confirm inactive | Casp3 select inactive | SENP luc ctr inactive
CCOC(=O)[C@@H]1[C@H]2COc3ccc(Br)cc3[C@H]2N2C(=O)N(c3cccc(Cl)c3)C(=O)[C@]12C	none (no result: PPC-1+TRAIL kill)
Cc1nc2nc(-c3ccc(F)cc3)cn2nc1C	SENP6 block 67, SENP8 block-1 71 (no result: PPC-1+TRAIL kill) | SENP8 confirm inactive | SENP6 confirm 92 | SENP7 confirm 100 | Casp3 select 97 | SENP luc ctr 54
N=C1S/C(=C\c2ccco2)C(=O)N1c1nccs1	SENP6 block 58.0, SENP8 block-1 53.0 | SENP8 confirm inactive | SENP6 confirm inactive | SENP7 confirm inactive | Casp3 select inactive | SENP luc ctr inactive
Cc1ccc2c(c1)nnn2C1CCN(CC(=O)N2CCN(c3ccc(F)cc3)CC2)CC1	SENP7 inh 64 | SENP8 confirm inactive | SENP6 confirm inactive | SENP7 confirm inactive | Casp3 select inactive | SENP luc ctr inactive
O=c1c2ccccc2sn1-c1ccc(Cl)cc1	none (no result: SENP7 inh, SENP6 block, SENP8 block-1, PPC-1+TRAIL kill)
ClC1=CN(C2=NCCC2)CC1	none (no result: SENP7 inh, SENP6 block, SENP8 block-1, PPC-1+TRAIL kill)
O=C(Nc1ccc(-c2nc3ccccc3[nH]2)cc1)C1CCCO1 (stereo not drawn)	SENP7 inh 93, SENP6 block 87, SENP8 block-1 88, C8 TRAIL sens 73 | SENP8 confirm 92 | SENP6 confirm 92 | SENP7 confirm 99 | Casp3 select 96 | SENP luc ctr 79
Nc1cc(Cl)nc(N/N=C/c2c(O)ccc3ccccc23)n1	SENP6 block 58 | SENP8 confirm inactive | SENP6 confirm inactive | SENP7 confirm 84 | Casp3 select inactive | SENP luc ctr inactive
COC(=O)c1ccc(-c2nc3ccccc3[nH]2)cc1	SENP7 inh 94.8, SENP6 block 88.0, SENP8 block-1 85.4, C8 TRAIL sens 82.0 | SENP8 confirm 93.2 | SENP6 confirm 92.6 | SENP7 confirm 100.5 | Casp3 select 95.6 | SENP luc ctr 91.2
Nc1[nH]c(N=NC(=O)c2ccc(F)cc2)c2ccccc12	none
Cc1cc(OCC(=O)NCCN2CCOCC2)cc(C)c1Cl	none (no result: PPC-1+TRAIL kill)
Cc1cccc(-c2cc3nc4c(c(NCc5ccco5)n3n2)CCCC4)c1	SENP6 block 88.1, SENP8 block-1 80.5 | SENP8 confirm inactive | SENP6 confirm inactive | SENP7 confirm inactive | Casp3 select inactive | SENP luc ctr inactive
Cc1cccc(C(=O)O/N=C/c2c(Cl)n(C)c3ccccc23)c1	none
CCC(=O)Nc1ccc(-c2nnc(-c3ccccc3)o2)cc1	SENP7 inh 74.8, SENP6 block 72.1 | SENP8 confirm inactive | SENP6 confirm inactive | SENP7 confirm inactive | Casp3 select inactive | SENP luc ctr inactive
CC(C)n1cc(/C=N/Nc2ccc(C(=O)O)cc2)c2ccccc21	SENP7 inh 61.3, SENP6 block 82.4, SENP8 block-1 80.0 (no result: PPC-1+TRAIL kill) | SENP8 confirm 90.4 | SENP6 confirm 88.6 | SENP7 confirm 96.0 | Casp3 select 60.8 | SENP luc ctr 55.0
COC(=O)c1ccc(NC(=O)c2nc(S(=O)(=O)Cc3cccc(C)c3)ncc2Cl)cc1	none (no result: PPC-1+TRAIL kill)
Cc1ccc(CNC(=O)CC[C@H]2O[C@@H](n3cc(C)c(=O)[nH]c3=O)C[C@@H]2O)o1	none (no result: SENP7 inh, SENP6 block, SENP8 block-1, PPC-1+TRAIL kill)
COc1ccc2sc3cccc(NCCN(C)C)c3c(=O)c2c1	none (no result: SENP7 inh, SENP6 block, SENP8 block-1, PPC-1+TRAIL kill)
Cc1cc(-c2nc3ccccc3[nH]2)ccc1N	SENP7 inh 90.5, SENP6 block 50.5, SENP8 block-1 69.7 | SENP8 confirm 87.0 | SENP6 confirm 85.9 | SENP7 confirm 98.9 | Casp3 select 93.1 | SENP luc ctr 86.9
C(=N\Nc1nc2ccccc2[nH]1)/c1ccc2c(c1)OCCO2	none
Cc1ccccc1NC(=O)c1ccc2ccccc2c1	none (no result: PPC-1+TRAIL kill)
CCCc1cc(=O)[nH]c(SCC(=O)c2ccc3c(c2)NC(=O)CO3)n1	SENP6 block 98.0 | SENP8 confirm inactive | SENP6 confirm inactive | SENP7 confirm inactive | Casp3 select inactive | SENP luc ctr inactive
CC1=C(C(=O)N(C)C)CC(CC(=O)NCc2ccco2)C(=O)N1Cc1ccccc1 (stereo not drawn)	none (no result: SENP7 inh, SENP6 block, SENP8 block-1, PPC-1+TRAIL kill)
Cc1ccc(S(=O)(=O)N2CCOCC2)cc1NC(=O)COc1ccccc1Cc1ccccc1	none (no result: PPC-1+TRAIL kill)
COc1ccc(Nc2nc3ccccc3n2C)cc1	SENP6 block 55.5 (no result: PPC-1+TRAIL kill) | SENP8 confirm inactive | SENP6 confirm inactive | SENP7 confirm 69.0 | Casp3 select 71.5 | SENP luc ctr inactive
Fc1ccc(CSc2nc3ncccc3[nH]2)cc1	none
Cc1ccnc(NC(=O)Nc2cccc(F)c2)c1	SENP7 inh 94, SENP6 block 93, SENP8 block-1 73 | SENP8 confirm 56 | SENP6 confirm 72 | SENP7 confirm 89 | Casp3 select 72 | SENP luc ctr inactive

Compound activity as filed in PubChem BioAssay.
